The panel holds about 79,000 compounds, 15% with a hit somewhere; the sample as a whole holds those more often. Rule as the data show it: active = growth inhibition above about 70%; inactive = the rest.
What was measured:
[1] = NCI Yeast Anticancer Drug Screen. Data for the rad50 strain (AID 155);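 also: 0% = growth of vehicle-only cultures of the same strain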; conditions: S. cerevisiae rad50 strain growth inhibition; at 50.0 µM; hits give high values
Summary of the method: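 Yeast carrying a defined DNA repair defect were exposed to test compounds, and growth was compared with vehicle-treated controls to give percent inhibition.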

[2] = NCI Yeast Anticancer Drug Screen. Data for the mec2-1 strain (AID 157); conditions: S. cerevisiae mec2-1 strain, at 50.0 µM, hits give high values
Summary of the method: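 Strain: mec2-1 (DNA repair/cell cycle alteration). Compound exposure, then growth measured; inhibition expressed relative to vehicle.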

[3] = NCI Yeast Anticancer Drug Screen. Data for the sgs1 mgt1 strain (AID 161);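 also: 0% = growth of cultures given vehicle only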; conditions: S. cerevisiae sgs1 mgt1 strain, at 50.0 µM, hits give high values
Summary of the method: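 Genetically altered yeast, compound exposure, growth inhibition relative to vehicle.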

[4] = NCI Yeast Anticancer Drug Screen. Data for the cln2 rad14 strain (AID 165);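 also: 0% = growth equal to vehicle treated cultures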; conditions: S. cerevisiae cln2 rad14 strain, at 50.0 µM, hits give high values
Summary of the method: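 Compounds are applied to the cln2 rad14 yeast strain, and growth is then compared with that of vehicle-treated cultures to give inhibition.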

[5] = NCI Yeast Anticancer Drug Screen. Data for the bub3 strain (AID 167); conditions: S. cerevisiae bub3 mutant strain, at 50.0 µM, hits give high values
Summary of the method: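 Compounds were applied to a genetically altered yeast strain carrying a cell-cycle control defect. Growth inhibition was scored against vehicle-treated controls.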

[6] = NCI Yeast Anticancer Drug Screen. Data for the mlh1 rad18 strain (AID 175); conditions: S. cerevisiae mlh1 rad18 strain growth inhibition; at 50.0 µM; hits give high values
Summary of the method: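 Read-out is yeast growth inhibition, calculated against vehicle-only controls. The compound was applied to a strain engineered with DNA damage repair alterations.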

Measured: growth inhibition

CCOC(=O)C1=C(SC)SC(C(=O)OCC)C2C=C(C)C=CN12 (stereo not given)
inactive: [1] -5.2% | [2] -19.4% | [3] -10.7% | [4] 5.05% | [5] -32.9% | [6] 3.75%

Fc1ccc2c(c1)CC(CBr)O2 (stereo not given)
inactive: [1] -14.2% | [2] -8.5% | [3] -4.5% | [4] -23.9% | [5] -1.95% | [6] 2.8%

O=C1Oc2cc3c(c4cccc1c24)O[C@H](c1ccccc1)[C@@H](c1ccccc1)[C@@H]3c1ccc(Cl)cc1
inactive: [1] -2.95% | [2] 11.2% | [3] -2.4% | [4] -5.15% | [5] 3.3% | [6] 9.3%

CC1C2CC(C(S(=O)(=O)O)C2=O)C1(C)C (stereo not given)
inactive: [1] 9.25% | [2] -7% | [3] -32.5% | [4] 6.45% | [5] -36.8% | [6] -29.3%

Cc1[nH]c(=O)nc(N(CCO)/N=C/c2ccc(Cl)cc2)c1C(=O)Nc1ccc(Cl)cc1
inactive: [1] 6.7% | [2] 38.6% | [3] -18.1% | [4] 12.4% | [5] -13.3% | [6] -36%

Cc1ccc(S(=O)(=O)OCC2C(COS(=O)(=O)c3ccc(C)cc3)C3CCC2C2C3C3C2C2(C)C(=O)C3(C)C(c3ccccc3)=C2c2ccccc2)cc1 (stereo not given)
inactive: [1] 0.35% | [2] -5.2% | [3] 4.2% | [4] -5.7% | [5] -5.5% | [6] 12.3%

Clc1nnc(-c2ccccc2)s1
inactive: [1] 2.3% | [2] 2.85% | [3] 19.9% | [4] 7.85% | [5] 8.2% | [6] 9.5%

CC(C)CC(C)OB(OC(C)CC(C)C)OC(C)CC(C)C (stereo not given)
inactive: [1] -11.2% | [2] -24.1% | [3] -4.3% | [4] -16.9% | [5] 0.7% | [6] -14.6%

CCCCCc1nnc2n1N=C(c1ccc(Cl)cc1)CS2
inactive: [1] -26.6% | [2] -13.9% | [3] -2.5% | [4] 4.1% | [5] -17.6% | [6] 3.5%

CCOC(=O)C(CCSC)(CCN(C)Cc1ccccc1)C(=O)OCC
inactive: [1] -23.1% | [2] -3.05% | [3] -6.9% | [4] -0.9% | [5] 8.85% | [6] -3.3%

COc1ccc(Nc2nc(NS(=O)(=O)c3cc(C)c(Cl)cc3S)n[nH]2)cc1
inactive: [1] 23.4% | [2] 27.9% | [3] 3.65% | [4] 24.9% | [5] 16.9% | [6] -4.9%

CCc1ccc(CC(=S)N2CCOCC2)cc1
inactive: [1] 4.2% | [2] 1.45% | [3] 5.55% | [4] -1.7% | [5] -15.9% | [6] -3.9%

C1=CC(c2ccccc2)C(c2ccccc2)C(c2ccccc2)=C1 (stereo not given)
inactive: [1] -16.6% | [2] 2.05% | [3] 8.8% | [4] -13.2% | [5] -4.95% | [6] -22.6%

O=S=NCCCl
inactive: [1] -14.3% | [2] -14.6% | [3] -13.2% | [4] 1.5% | [5] -10.8% | [6] 0.35%

CN(C)/C=N/NC(=O)C(O)(c1ccccc1)c1ccccc1
inactive: [1] -7.45% | [2] 9.8% | [3] -7.85% | [4] -0.25% | [5] 1.55% | [6] 7.15%

COc1cc(CCC(C)=O)ccc1OC(=O)c1c(-c2c(F)cccc2Cl)noc1C
inactive: [1] 1.85% | [2] -12.2% | [3] 14.3% | [4] 19.3% | [5] 10.3% | [6] 3.5%

CN(C)COC(=S)SCC(=O)O
inactive: [1] 8.4% | [2] -0.85% | [3] 2.6% | [4] -26.6% | [5] -3.05% | [6] -1.9%

O=c1[nH]cnc2c1CNC2
inactive: [1] 9.5% | [2] -2.5% | [3] -10.4% | [4] -65.8% | [5] -18.4% | [6] 1.6%

COC(=O)CCCCCCC/C=N/Nc1ccc([N+](=O)[O-])cc1[N+](=O)[O-]
inactive: [1] 6.9% | [2] 22% | [3] 4.7% | [4] 8.85% | [5] 7.3% | [6] 17.4%

Cc1ccc2ccccc2c1[N+](=O)[O-]
inactive: [1] 43.5% | [2] 5% | [3] 37.3% | [4] 17.1% | [5] 21.6% | [6] 36.5%

c1ccc(C(c2ccccc2)c2ccccc2)cc1
inactive: [1] -20.6% | [2] -20.4% | [3] -16.1% | [4] -10.3% | [5] -8.7% | [6] -23.6%

CN1/C(=C\N=O)C(C)(C)N(O)C1(C)C
inactive: [1] 16.6% | [2] -13.9% | [3] 2.55% | [4] 17.2% | [5] 5.85% | [6] -85.7%

Cc1c2oc3c(C)ccc(C(=O)NCCN4CCCC4)c3nc-2c(C(=O)NCCN2CCCC2)c(N)c1=O
inactive: [1] 64.5% | [2] 17.4% | [3] 5.9% | [4] 4.2% | [5] 3.6% | [6] 9.65%

CC(=O)N1C(=O)C(=O)c2cc(Cl)ccc21
inactive: [1] -1.85% | [2] -6.9% | [3] 3.95% | [4] -2.1% | [5] -0.2% | [6] -1.6%

c1ccc(N2CCCC2(c2ccccc2)c2ccccc2)cc1
inactive: [1] 29.1% | [2] 11.3% | [3] 47.1% | [4] -11.8% | [5] 22.9% | [6] 28.4%

CC(C)(C)OC(=O)NO
inactive: [1] -0.6% | [2] 2.9% | [3] 0% | [4] 1.75% | [5] 5.05% | [6] 4.7%

COC(=O)c1cc(C(=O)OC)c(CC(=O)C(=O)Nc2c(C(C)C)cccc2C(C)C)nc1CC(=O)C(=O)Nc1c(C(C)C)cccc1C(C)C
inactive: [1] -18.8% | [2] -22.9% | [3] -11.7% | [4] 1.75% | [5] -13.1% | [6] -6.85%

CCN(CC)CCOC(NC(C)=O)(c1ccccc1)c1ccccc1
inactive: [1] 3.5% | [2] -9.55% | [3] 9.85% | [4] 1.55% | [5] 14.8% | [6] 20%

NC1C(O)OCC(O)C1O (stereo not given)
inactive: [1] -0.35% | [2] 9.3% | [3] 10.2% | [4] 7.25% | [5] 19.4% | [6] 23.1%

O=C1C(c2cnc3c(n2)CCC=C3)=C(O)c2ccccc21
inactive: [1] -1.15% | [2] -7.8% | [3] -6.6% | [4] -84.2% | [5] -16.7% | [6] -0.65%

Cc1ccc2c(c1)C(OC(=O)Nc1ccccc1)CCC2 (stereo not given)
inactive: [1] 18.1% | [2] 2% | [3] 3.5% | [4] 6.05% | [5] 38% | [6] 5.1%

COC(=O)/C=C1\CCC(C)O1 (stereo not given)
inactive: [1] -1.35% | [2] -26.6% | [3] -27.7% | [4] 8% | [5] -19.2% | [6] 16%

COc1ccc2c(c1OC)Oc1c(OC)ccc3c1C(C2)N(C)C[C@@H]3O (stereo not given in full)
inactive: [1] 10.1% | [2] 3.25% | [3] -7.6% | [4] -0.6% | [5] 26.1% | [6] -5.5%

COc1ccc(C(=O)c2ccccc2)c(O)c1
inactive: [1] 13.1% | [2] 1.8% | [3] -10.6% | [4] 4.95% | [5] 0.55% | [6] 6.9%

O=C(OCC(Cl)(Cl)Cl)N1[C@H]2C3=C(CCC3)[C@@H]([C@H]3O[C@H]32)N1C(=O)OCC(Cl)(Cl)Cl
inactive: [1] -38.8% | [2] -8.35% | [3] -1.9% | [4] 20.7% | [5] 10% | [6] 2.3%

COc1ccc2nc(C)cc(N=[N+]=[N-])c2c1
inactive: [1] -34.6% | [2] 1.45% | [3] -16.5% | [4] -46.5% | [5] 8.55% | [6] 10.6%

Cc1ccc(S(=O)(=O)N2CCSCCSCCSCCN(S(=O)(=O)c3ccc(C)cc3)CC2)cc1
inactive: [1] 7.05% | [2] -0.8% | [3] 4.25% | [4] 15.6% | [5] -4.1% | [6] 23.1%

O=C1CCC(c2n[nH]c(=S)o2)N1 (stereo not given)
inactive: [1] -2.8% | [2] 22.7% | [3] 9.05% | [4] -6.65% | [5] 13.2% | [6] 4.75%

CC(CCC(=O)O)[C@H]1CCC2[C@H]3C(CC(=O)[C@@]21C)[C@@]1(C)CCC(O)C[C@H]1C[C@@H]3O (stereo not given in full)
inactive: [1] -7.75% | [2] -7.7% | [3] 5.9% | [4] -29.4% | [5] -17.1% | [6] -11.7%

Nc1ncc2c(n1)-c1ccccc1OC2N1CCOCC1 (stereo not given)
inactive: [1] 28% | [2] 2.15% | [3] -0.45% | [4] 2% | [5] -22.6% | [6] -7.8%
